According to PubChem BioAssay AID1508600 (Functional Genomics Laboratory (NCATS/FGL), 2020):
About 3,700 (7%) of roughly 53,000 sequences were called active.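 How the source made its calls: active means gene knockdowns whose robust z-score for IL-1 alpha signal is at least 2 or at most -2, so actives lie on both sides; inactive means the rest.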 The entries come from a sample that favours actives as a whole.

Assay: Components of the Cytosolic LPS Sensing Pathway: Gene Identification via Genome-wide siRNA Screen;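 further: robust z of the log signal after scaling to non-targeting control siRNA wells of the plate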
Conditions: RAW264.7 macrophages, IL-1a HTRF, actives lie on both sides, screened at 100 nM (by protocol), cells primed 5 h with Pam3CSK4 first
In short: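 Mouse macrophage line RAW264.7 is transfected with siRNA (100 nM final), grown 48h, primed with TLR ligand Pam3CSK4 5 h and given intracellular LipidA 24 h. IL-1a in supernatant is read by HTRF and viability by luminescence.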

| Sequence | z-score |
| --- | --- |
| CGCGUAGAUAAGAAGUAUUTT against Anks1 | 0.181 (inactive) |
| GGACCACUCCAAGAGUUCUTT against Ncapd3 | 2.88 (active) |
| GGCUCAAGGCUGAGUUUCATT against En2 | 0.704 (inactive) |
| GGUCUGAAAAUGGAAUACCTT against Vps13a | 1.8 (inactive) |
| GCAUCCCGACUACAAGUACTT against Sox21 | -2.06 (active) |
| GGUGGAGAACCAUAUCACATT against Abcg4 | 0.105 (inactive) |
| GGCAUCUGACGAUAAUGAUTT against Lman2l | -0.337 (inactive) |
| GGAGCUUGACAUUAAGGACTT against Erc2 | 0.809 (inactive) |
| GGCCAAAUGGAAUAAGAAGTT against Wdr59 | 0.774 (inactive) |
| GGCGGACAGAAAUUAUAGATT against Tnpo3 | 3.19 (active) |
| CCCGAAAGACAUGUAUUCGTT against Mrps18b | -0.38 (inactive) |
| CGUGUUUGAUCACUACUCUTT against Tnfaip8l2 | -0.593 (inactive) |
| GGUGAAGAGUUCAAACAUCTT against Atp9a | 1.29 (inactive) |
| GGUUACAUAUCAGUUGAAATT against Slc35a3 | 0.032 (inactive) |
| CCUGUAAGGUCUCUAGCAUTT against Exosc1 | 1.53 (inactive) |
| CCAGUUUGCACAAGUUUUCTT against Fyco1 | 1.94 (inactive) |
| GCAAAUUAGGCUCUUAUCCTT against 4930402H24Rik | -0.333 (inactive) |
| GCUCAUAAAACUCCAAAAGTT against Mob4 | -0.713 (inactive) |
| GGAUUCUGAGUGUACGUUUTT against Zfp28 | 0.0227 (inactive) |
| GGAAAAUAAGCAUAGUGAUTT against Spesp1 | -0.35 (inactive) |
| GGGCAGAUGUAAUUCUUGUTT against Ctsm | 1.91 (inactive) |
| GGUUAUUAUGACCAAGAAATT against Sf3b1 | -2.71 (active) |

| Sequence | z-score |
| --- | --- |
| CCUCGAGUUCGGAAACAGATT against Chd8 | -1.06 (inactive) |
| GCGAGUGCUAACAUGAAAGTT against Sar1a | -0.0783 (inactive) |
| GGAGAAGUUUGAAGAGAUGTT against Cct5 | -2.24 (active) |
| GGAAAAAUAGGUCGAAUGATT against Arntl | 0.229 (inactive) |
| GCUGAUGGACUCAAGAAAGTT against Zbed5 | -0.805 (inactive) |
| GCAGUCAUUCAAGGUUCCUTT against Hmces | -0.231 (inactive) |
| GGAUGGAUGUUUGCAUAAATT against Msx2 | 5.06 (active) |
| CGGGCUGGAAGAAAUCUCUTT against Rhox3a | 0.771 (inactive) |
| CAGGAAAUUAGCGAUGUGGTT against Abl2 | 0.206 (inactive) |
| GGCCCAGAAGGUUAUCAUCTT against Ptf1a | 0.606 (inactive) |
| GGCUUUCCUUCGGAAGAAUTT against Abca14 | -1.15 (inactive) |
| GGACAAGACUCUCAGUUCATT against Atpaf1 | 0.77 (inactive) |
| GGUAAUGGGAGCUAGUUUATT against 6330549D23Rik | -0.259 (inactive) |
| CCUGAUCUCAGCCUAUACUTT against Rapgef6 | -2.26 (active) |
| CCAAAGAUACCAUAGGAUUTT against Zc3h12a | 1.05 (inactive) |
| GGAACACACAAUUUUAUCATT against 4933436I01Rik | -2.98 (active) |
| CCAGCUAAACUCUGUAAAATT against Zfp639 | -0.113 (inactive) |
| CGAAAGCAUUGCCUACUUUTT against Anks3 | 0.843 (inactive) |
| GGCACAGACUAAGGUAUAGTT against Adra2c | -1.51 (inactive) |
| GGGAAGCUUUACUUUUUAATT against Mapk4 | 2.05 (active) |
| GGAACUGCUCAUAAAAACATT against Evi2b | 0.0355 (inactive) |
| GCAACAGUUGGUCUAAAAUTT against Psma1 | -2.11 (active) |

| Sequence | z-score |
| --- | --- |
| GGAGAUUGUUAUGCAAAAATT against Dnah5 | 0.178 (inactive) |
| GCAUUAGGAAUUCAAUUAGTT against Adamts1 | 0.813 (inactive) |
| CGACUCCCACCUUUAGGAGTT against Nkx2-5 | 2.5 (active) |
| GCAUCCUGAGCAGUGAUAUTT against Taar7b | -1.75 (inactive) |
| GGUGUACAACUCCUAUAGGTT against P2ry13 | 0.24 (inactive) |
| GCUAUAUUGUUAGCACACATT against Hmgn2 | 0.326 (inactive) |
| GGCGACAGUUGUUUUUGUGTT against Nlrp4b | -0.588 (inactive) |
| GGCAUCUGAGCUGAGGAUUTT against Gem | -0.295 (inactive) |
| CCCAAAACUCUAGCUACUATT against Olfr824 | -3.03 (active) |
| CGUGCCACUUUUACCGUCCTT against Zdhhc8 | -2.43 (active) |
| CCUAAAUCCUUUUGAACCCTT against Anapc16 | 0.295 (inactive) |
| CCGAUUGAAUUACUCAGCATT against Bcas2 | 0.226 (inactive) |
| CGACAUAGCUUCUGUACUGTT against Spaca9 | -1.42 (inactive) |
| GGGUAGCUACGAAGAGGAATT against Ros1 | 1.72 (inactive) |
| GGUGACACAGGAGAAGAAGTT against Colec10 | -0.00926 (inactive) |
| GGUGCAUUAUAAGAAUCGCTT against Fhl1 | 0.144 (inactive) |
| GGCAAUGGAGAGAGAGAUGTT against Patl1 | -2.36 (active) |
| GGAUAAAAGCAUUUGAGUCTT against Acp1 | 0.694 (inactive) |
| CCAGAAUACUGGGAUACAATT against B4galnt3 | -0.577 (inactive) |
| CAUUGGUAUUGCCAAGGCATT against Olfr1330 | 0.373 (inactive) |
| CGCAGGACGAUUAUGACGUTT against Pcdhb12 | 0.753 (inactive) |
| GGCGACGAAGUCACCUAUATT against Carhsp1 | -0.0404 (inactive) |

| Sequence | z-score |
| --- | --- |
| GCCCUACACCUGUAUUACATT against Tas1r3 | -0.964 (inactive) |
| CGCAUAAUGGAUGAGAGGATT against Mef2a | 0.871 (inactive) |
| GGUGAGAGGAAGGAAGAGATT against Pcsk7 | 2.54 (active) |
| CCUCUUAUCUCGAACAUUATT against Dsn1 | 0.95 (inactive) |
| UUUGCUGUCCUUUCUUUCATT against Olfr122 | -1.84 (inactive) |
| CGUGCCAGACCUAUAGCUUTT against Mlxip | -0.226 (inactive) |
| GGAAGACAUAAUAAUAGAGTT against Rad17 | -1.39 (inactive) |
| ACAAGAUUGGGAUCAUCUATT against Rpl23a | 0.521 (inactive) |
| CGCGUUUCGUGUUUCAAAATT against Mus81 | -0.464 (inactive) |
| GCACACUGAUGAACUUACCTT against Ston2 | 2.55 (active) |
| GGAGAAGAAAAAGAAGGACTT against Pak1 | -0.932 (inactive) |
| GCAUUUGAUGAAGACUCGATT against Barx2 | 0.467 (inactive) |
| GCUGAAGUAGGGUUUAUUATT against Gdap10 | 0.786 (inactive) |
| GGGUGCUUACAGAAUAUCUTT against Ms4a19 | 1.07 (inactive) |
| GGUUCGUAAAAUUAUUAGGTT against Vcl | 1.09 (inactive) |
| GGAACCUACUUGUUACCUUTT against Nlrp5 | 0.731 (inactive) |
| GGUCCUUAACCGCUAUGCATT against Esrp2 | 0.294 (inactive) |
| GCAGAUGACUAUCGGAAGUTT against Usp53 | 2.19 (active) |
| GCCUGAAUUUGUAAGCAGUTT against Fgf1 | 0.0666 (inactive) |
| GGUUCAGUUUGGAAAUGAATT against Rbm26 | 0.809 (inactive) |
| GGCAGAAGUCCAACUUCUUTT against Pirt | -0.363 (inactive) |
| GGUUCUAUCUACCUACAGGTT against Igfn1 | 1.78 (inactive) |

| Sequence | z-score |
| --- | --- |
| GCUGUUUGAAGCUGAUACCTT against Fads3 | -0.0526 (inactive) |
| GGCACAUUCAACAACAUUUTT against Zfp592 | 1.61 (inactive) |
| GCUUCGAUACCUUCAAACCTT against Stom | -3.7 (active) |
| GCGGUGAUGAGAGAAACCATT against Zfp617 | 0.872 (inactive) |
| GGGCCUCCUUCUCAUCAUUTT against Scarf2 | 0.9 (inactive) |
| GGCUUGCUUUGCUUCCCUUTT against Med28 | -1.24 (inactive) |
| CCAUUUAAGUGUGUGUUAATT against Rbmx | 0.475 (inactive) |
| CGACAGUUACUUGCCCAGATT against Rasgrp3 | -1.36 (inactive) |
| GGAUUUCACAGUCAAAAUUTT against Insrr | -0.825 (inactive) |
| GGAUGAAAUCGCCAUAUGUTT against Snrnp48 | -1.89 (inactive) |
| GCUAAGUUGGAAUUUCCACTT against Chtop | 2.05 (active) |
| GGAACCAAUCUGUCUCUCCTT against Cbfb | -2.07 (active) |
| GGAAAGAGUGUGCAAACUCTT against Ly6d | 0.0731 (inactive) |
| UGCCUGUAAACCAACAAGGTT against Prb1 | -2.04 (active) |
| GGAGAGAGAUUUUCAAUAUTT against Gtdc1 | -0.41 (inactive) |
| GGUCCAGCUCAUGAAACUUTT against Sik1 | 0.147 (inactive) |
| GCAGCUUGCUUGAUUCAAGTT against Iqcb1 | 0.424 (inactive) |
| GGCUCCAUAUGGAAUGCAGTT against Ets2 | 0.571 (inactive) |
| GCAGGAGAACUUUUUUAGUTT against Hus1 | -1.01 (inactive) |
| GUCACUGUGAUGGGAAAUUTT against Olfr895 | -0.847 (inactive) |
